# In all, about 400,000 compounds went through this assay and about 13,000 (3.2%) were called active. Roughly 18% stayed inconclusive and do not appear here. Calls follow the shape of the dose curve; as a rule, active = well fitted cell-killing curve with a large enough effect; inconclusive = small, poorly fitted or top-dose-only effect, or effect the other way; inactive = flat fitted curve, though single readings scatter. The entries come from a sample that favours actives as a whole. A call without a number means that no potency is given here.
# Experiment: qHTS assay for MDR1-selective chemotherapeutics: Primary screen using the drug-selected MDR subline cells KB-V1; also: nearly all actives have a fitted effect of over 60% in size
# Details: KB-V1 MDR cells viability, CellTiter-Glo, 72 h; series mostly up to 46.1 µM
# Summary of the method: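 KB-V1, DMEM (no phenol red) + 10% FBS; cpd pin-transferred, titration series; 72 h, 37 degrees C; CellTiter-Glo, luminescence. Data normalized, curve-fit.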
# Potency is read from the fitted curve at half-maximal effect.
row,Structure (SMILES),Potency
1,COc1ccc2cc(C(=O)NCC3CCCO3)[nH]c2c1 (centres undefined),inactive
2,Cc1ccc(S(=O)(=O)N2C[C@H]3C(=O)C[C@@H](c4cccc5ccccc45)N(S(=O)(=O)c4ccc(C)cc4)[C@H]3C[C@H]2c2ccc(Cl)cc2)cc1,inactive
3,CCCC(=O)Nc1ccc2oc(-c3ccc(O)c(Br)c3)nc2c1,inactive
4,CCOC(=O)N1CCN(C(=O)C[C@@H]2C[C@@]3(C(=O)OC)CC(C)(C)CC=C3N(Cc3ccco3)C2=O)CC1,inactive
5,COCC(=O)N(C)C[C@H]1Oc2cc(Br)ccc2S(=O)(=O)N([C@H](C)CO)C[C@H]1C,inactive
6,COc1cccc(NC(=O)C2CCN(c3cc(C)nc4c(-c5ccc(Cl)cc5)c(C)nn34)CC2)c1,inactive
7,CCOC(=O)c1ccc(NC(=O)C2CC(=O)N(c3ccc4c(c3)OCCO4)C2)cc1 (centres undefined),inactive
8,Cc1cccc(NC(=O)Cn2c(=O)n(Cc3ccccc3)c(=O)c3c(C)c(C)sc32)c1,5.17 µM (active)
9,O=S1(=O)CC(N2CCN(CCO)CC2)CN1C1CCCC1 (centres undefined),inactive
10,CCSc1nnc(-c2cc3c(s2)-c2ccccc2CC3)o1,inactive
11,Cc1cccc(CN2CCN(C3CN(Cc4ccccc4)S(=O)(=O)C3)CC2)c1 (centres undefined),inactive
12,CC(=O)Nc1ccc(NC(=O)[C@@H](NC(=O)c2cccc(C)c2)C(C)C)cc1,inactive
13,Cc1ccc(NC(=O)Nc2nnc(-c3ccncc3)s2)cc1,inactive
14,CCc1nc2ccccc2c(C(=O)NCc2ccc(OC)cc2)c1C,inactive
15,CCN1CCCC1CNC(=O)c1ccc2c(c1)NC(=O)/C(=C\c1ccccc1F)S2 (centres undefined),inactive
16,O=C1c2ccccc2C(=O)c2c1cccc2N1CCN(C/C=C/c2ccccc2)CC1,inactive
17,CCOC(=O)[C@]12CCC=C1N(Cc1ccccc1)C(=O)[C@H](CC(=O)N1CCCC1)C2,inactive
18,Cc1nc2c(-c3ccccc3)c(C)nn2c(C)c1CCC(=O)NCCc1ccccc1,inactive
19,CCCc1ccc(OCC(=O)NNC(=S)NC(=O)c2ccco2)cc1,inactive
20,O=C1NC(c2cccc(Cl)c2)Nc2ccccc21 (centres undefined),8.2 µM (active)
21,O=C1NC(O)CCN1C1CC(O)C(CO)O1 (centres undefined),inactive
22,CC(C)Cn1cc(-c2cncc3nccn23)cn1,inactive
23,CSCCC(NC(=O)c1ccccc1)C(=O)N1CCN(Cc2ccc(Cl)cc2)CC1 (centres undefined),18.4 µM (active)
24,Cc1cccc(-n2c(=O)c3c(C)c(C)sc3n(CC(N)=O)c2=O)c1,inactive
25,O=C(Nc1cccn(Cc2c(Cl)cccc2Cl)c1=O)c1ccc(Cl)cc1,3.66 µM (active)

row,Structure (SMILES),Potency
1,Cc1nn(C)c2c1c(C(F)(F)F)cc(=O)n2C(C)C(=O)NCc1ccc(Cl)cc1 (centres undefined),inactive
2,CCOC(=O)[C@]12CCCC=C1N(CCC1=CCCCC1)C(=O)[C@H](CC(=O)N1CCOCC1)C2,inactive
3,Cn1c(=O)n(C)c2cc(/C=N/NC(=O)c3cccc(Br)c3)ccc21,inactive
4,COc1ccccc1OCCOc1ccc(/C=N/n2cnnc2)cc1,inactive
5,CCCNC(=O)C1(C)CCN(Cc2ccc(Cl)c(Cl)c2)C1 (centres undefined),inactive
6,CC(=O)Nc1cccc(C(=O)OCC(=O)Nc2nnc(-c3ccccc3)o2)c1,inactive
7,COc1cc(C)c(C)cc1S(=O)(=O)N1CCCc2ccccc21,inactive
8,COc1ccccc1CC(=O)Nc1ccc(F)cc1F,inactive
9,S=c1[nH]c(-c2cccs2)cn1-c1ccccc1,inactive
10,CC(=O)Nc1ccc(NC(=O)CSCc2cnn(-c3ccccc3)c2-n2cccc2)cc1,inactive
11,CC1(C)N=C(SCc2ccccc2Cl)c2ccccc2N1,inactive
12,CN(C(=O)Cn1nnc(-c2ccc(F)cc2)n1)C1CCS(=O)(=O)C1 (centres undefined),inactive
13,CCCCCCN1C[C@@H](O)[C@H](n2cc(COC(=O)c3ccccc3)nn2)C[C@@H]1c1ccc(Cl)cc1,inactive
14,CCCNC(=O)C1(C)CCN(C(=O)c2ccc(F)cc2Cl)C1 (centres undefined),inactive
15,COc1cccc(NC(=O)CSC2=Nc3ccccc3C3=NC(CC(=O)NC4CCCCC4)C(=O)N23)c1 (centres undefined),inactive
16,Oc1cc2c(cc1O)CN(C(=S)NCCc1ccc(Cl)cc1)CCC2,14.6 µM (active)
17,COc1ccc(S(=O)(=O)N2CCC(C(=O)N3CCCC3)CC2)cc1C,inactive
18,O=C(Nc1ccc(F)cc1F)c1cnn(-c2ccc(F)cc2)c1-n1cccc1,inactive
19,COc1ccccc1CC1(C)C(=O)Nc2ccc(OC(F)(F)F)cc21 (centres undefined),inactive
20,CCOc1cc(/C=N/NC(=O)c2ccncc2)cc(Br)c1O,inactive
21,CCS(=O)(=O)c1ccc2oc(SCC(=O)N3c4ccccc4CC3C)nc2c1 (centres undefined),5.17 µM (active)
22,ClC/C=C/C[n+]1ccccc1Cl,inactive
23,CCOC(=O)[C@]12CCCC=C1N(Cc1ccc3c(c1)OCO3)C(=O)[C@H](CC(=O)N1CCN(C(=O)c3ccco3)CC1)C2,inactive
24,CC1CCN(c2ccc([N+](=O)[O-])cc2C(N)=O)CC1,inactive
25,O=NN(CCCl)C(=O)NCCc1cccc[n+]1[O-],inactive

row,Structure (SMILES),Potency
1,CCOC(=O)c1c(C)[nH]c(C)c1S(=O)(=O)N1CCC(C(=O)Nc2ccc(C)c(Cl)c2)CC1,inactive
2,COc1ccc(-c2ccc(=O)n(CC(=O)Nc3ccc(Br)cc3F)n2)cc1,inactive
3,Cc1ccc(S(=O)(=O)N(Cc2cc3ccccc3[nH]c2=O)CC2CCCO2)cc1 (centres undefined),inactive
4,CNc1cnc(-c2cc(OC)c(OC)c(OC)c2)cn1,inactive
5,COc1ccc(-n2nnnc2SCC(=O)c2ccc(OC)c(OC)c2)cc1,18.4 µM (active)
6,O=C(Cn1nnc(-c2ccc(CN3CCOCC3)cc2)n1)NC1CCCCC1,23.1 µM (active)
7,Cc1ccc(CN(C)C[C@@H]2OCc3cnnn3CCCC(=O)N([C@@H](C)CO)C[C@H]2C)cc1,inactive
8,Clc1ccc(-n2nnnc2CN2CCCCC2)cc1Cl,13 µM (active)
9,Cc1cccc(S(=O)(=O)N(C)C[C@@H]2OCc3cnnn3CCCC(=O)N([C@H](C)CO)C[C@@H]2C)c1,inactive
10,Cc1ccc(-c2nc3ccc(Cl)cn3c2Cc2ccccc2)cc1,inactive
11,CCOc1ccc(NC(=O)C2CCCN(C(=O)Nc3ccccc3)C2)cc1 (centres undefined),14.6 µM (active)
12,Cc1nn(-c2ccccc2)c(-n2cccc2)c1C(=O)O,inactive
13,Cc1ccc(CNC(=O)Nc2nnc([C@H]3C[C@H](O)[C@@H](CO)O3)s2)cc1,inactive
14,Cc1cccc2cc(CN(Cc3cccs3)C(c3nnnn3C3CCCC3)C(C)C)c(=O)[nH]c12 (centres undefined),inactive
15,Cc1ccc2cccc([N+](=O)[O-])c2n1,inactive
16,COc1cccc(C(NC(C)=O)c2nc(-c3ccccc3OC)cs2)c1 (centres undefined),inactive
17,COc1ccc(S(=O)(=O)N2CCOCC2)cc1NC(=O)CC1CC2CCC1C2 (centres undefined),inactive
18,O=C(CCc1nc(CN2CCN(S(=O)(=O)c3ccc(F)cc3)CC2)no1)N1CCCCC1,inactive
19,COc1ccc(S(=O)(=O)N2CCC(C(=O)NCc3ccco3)CC2)cc1C,inactive
20,CCc1ccc2c(c1)NC(=O)C2(C)Cc1ccc(OC(F)(F)F)cc1 (centres undefined),inactive
21,CC(C)NC(=O)C1CCC(Cn2c(=O)c3sccc3n(Cc3ccc(F)cc3)c2=O)CC1 (centres undefined),inactive
22,COc1ccc(-c2noc(CSc3nc(C)cc(=O)[nH]3)n2)cc1OC,inactive
23,Cc1ccccc1CNC(=O)CSc1nnc(C)c2c(C)n(-c3ccccc3)nc12,inactive
24,CN(C(=O)COc1ncnc2c1cnn2-c1ccccc1)C1CCCCC1,9.2 µM (active)
25,C=CCOC(=O)C1=C(C)NC(C)=C(C(=O)OCC=C)C1c1cccs1,16.4 µM (active)

row,Structure (SMILES),Potency
1,COc1ccc(C2=Nn3c(nnc3-c3ccccc3OC)SC2)cc1OC1CCCC1,5.8 µM (active)
2,CCOC(=O)c1ccc(-c2ccc3ncnc(N(C)Cc4sccc4C)c3c2)o1,inactive
3,Cc1nnc(SC(C)C(=O)c2c[nH]c3ccccc23)n1C1CC1 (centres undefined),inactive
4,CCOC(=O)C1=CCC(c2ccc(F)cc2)N(S(=O)(=O)c2ccc(C)cc2)C1 (centres undefined),inactive
5,Cc1cc2c(C)nc(N/N=C/c3ccccc3)nc2o1,23.1 µM (active)
6,CCN(CC)C(=O)CSc1nc2ccccc2o1,inactive
7,O=C1c2ccccc2C(c2nc3ccccc3[nH]2)N1c1ccccc1 (centres undefined),inactive
8,COC(=O)[C@@]12C[C@@H](CC(=O)NCCCCc3ccccc3)C(=O)N(CCc3ccc(OC)c(OC)c3)C1=CCC(C)(C)C2,16.4 µM (active)
9,COC(=O)CN(c1nc(C)c(Cl)c(OC)n1)S(=O)(=O)c1ccc(C)cc1,13 µM (active)
10,CC(C)CC(COCc1ccc(Cl)cc1)N1CCN(C(=O)c2ccc(C(F)(F)F)cc2)CCC1=O (centres undefined),20.6 µM (active)
11,C[C@H](CO)N1C[C@H](C)[C@@H](CN(C)Cc2ccc3c(c2)OCO3)OCc2cnnn2CCCC1=O,inactive
12,COc1cc(OC)cc(C(=O)NCCc2csc3nc(-c4ccccc4F)nn23)c1,inactive
13,C(=Nc1ccc(/C=C/c2ccnc3ccccc23)cc1)c1cc2c3c(c1)CCCN3CCC2,inactive
14,Cc1ccc(C(=O)Nc2ccc(C(=O)O)cc2)cc1S(=O)(=O)Nc1ccccc1,inactive
15,CC1=C(C(=O)N(C)C)CC(CC(=O)NCCN2CCOCC2)C(=O)N1Cc1ccccc1 (centres undefined),inactive
16,Cc1cccc(OCC(=O)NCC(=O)N/N=C/c2ccc(N(C)C)cc2)c1,inactive
17,Cc1cc(C)cc(-n2c(SCC(=O)NCC3CCCO3)nc3c([nH]c4ccccc43)c2=O)c1 (centres undefined),inactive
18,CCCCCCOc1ccc(OC(=O)c2cccnc2)cc1,inactive
19,O=C(Nc1cccc(Cl)c1)c1cc([N+](=O)[O-])ccc1N1CCN(CCO)CC1,inactive
20,CC[C@]1(O)C[C@@H]2CN(CCc3c([nH]c4ccccc34)[C@@](C(=O)OC)(c3cc4c(cc3OC)N(C)[C@H]3[C@@](O)(C(=O)OC)[C@H](OC(C)=O)[C@]5(CC)C=CCN6CC[C@]43[C@@H]65)C2)C1,5.17 µM (active)
21,Cc1ccc(S(=O)(=O)N2CC3C(=O)C[C@@H](c4ccccc4Cl)N(S(=O)(=O)c4ccc(C)cc4)C3CC2c2ccccc2)cc1 (some centres undefined),inactive
22,CCCCC(O)C1=C[N+](=O)CC=C1 (centres undefined),inactive
23,Cc1cc(OCC(=O)Nc2nccs2)c2c(C)c(C)c(=O)oc2c1,inactive
24,O=C1NC[C@H](CCCCN2C[C@H](Cc3ccc(O)cc3)N(CCc3ccccc3)C(=O)C2=O)N(CCc2ccccc2)C1=O,inactive
